USP1-UAF1 inh: inhibitors of human USP1/UAF1 deubiquitinase; recombinant USP1/UAF1, Ub-Rhodamine cleavage fluorescence; hit rate 0.23% among 390,000; Potency, µM (doses to about 57.1 µM), inactives show at the top dose activity change, negative = inhibition, most hits filed as inhibitors; further: potency means the concentration at half of the fitted maximal effect; nearly all actives have a fitted effect of over 60% in size
Target sequence (O94782 whole entry, looked up): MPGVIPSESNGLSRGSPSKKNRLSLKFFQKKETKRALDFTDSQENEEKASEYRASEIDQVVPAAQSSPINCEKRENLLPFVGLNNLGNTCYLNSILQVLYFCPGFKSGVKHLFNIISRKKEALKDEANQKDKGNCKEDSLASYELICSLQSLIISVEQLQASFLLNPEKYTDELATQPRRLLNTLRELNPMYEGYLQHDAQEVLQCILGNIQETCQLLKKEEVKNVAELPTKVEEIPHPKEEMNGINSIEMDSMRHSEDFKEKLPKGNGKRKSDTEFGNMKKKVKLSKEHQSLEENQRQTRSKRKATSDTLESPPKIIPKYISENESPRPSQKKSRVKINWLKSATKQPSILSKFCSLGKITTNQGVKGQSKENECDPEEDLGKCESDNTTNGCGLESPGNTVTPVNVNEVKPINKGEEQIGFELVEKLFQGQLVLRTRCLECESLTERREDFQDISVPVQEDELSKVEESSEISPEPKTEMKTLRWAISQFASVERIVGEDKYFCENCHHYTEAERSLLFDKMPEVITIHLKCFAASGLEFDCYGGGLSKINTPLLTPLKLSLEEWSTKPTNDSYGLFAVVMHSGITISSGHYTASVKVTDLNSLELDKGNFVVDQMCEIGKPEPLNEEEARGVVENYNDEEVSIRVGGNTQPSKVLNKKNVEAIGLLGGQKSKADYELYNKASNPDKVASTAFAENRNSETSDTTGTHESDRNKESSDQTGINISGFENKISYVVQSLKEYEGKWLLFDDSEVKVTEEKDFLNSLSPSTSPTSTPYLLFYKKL
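Step one: compound is pinned into 1nM USP1/UAF1 in HEPES pH 7.8 buffer with TCEP. Step two: 15 min room-temperature incubation. Step three: Ub-Rho (150nM final) starts cleavage, tracked by fluorescence over six one-minute reads.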
Coupling enz: coupling enzyme interference in Giardia aldolase counter-screen | coupling enzyme system counterscreen, AmpLite Red fluorescence | activity change, negative = inhibition, % at 58.2 µM, hits read low | hit rate 0.67% among 290,000; in the data active means activity change below about -30%
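Final compound at 57.5 uM, incubated 10 min at RT with coupling enzyme reagent (glyceraldehyde-3-phosphate), then 20 min with substrate and AmpLite Red detection. Fluorescence read at 525/598 nm; tests interference with the coupling assay, not aldolase inhibition.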
TrxR1 inh: inhibitors of rat thioredoxin reductase 1 | O89049 | recombinant rTrxR1, NADPH fluorescence consumption, selenite substrate | Potency, µM (series often up to 114 µM), inactives show top-dose activity change, negative = inhibition, most hits filed as inhibitors | hit rate 1% among 390,000 | AID 588453; further: potency means the concentration at half of the fitted maximal effect; nearly all actives have a fitted effect of over 65% in size
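Rat TrxR1 (90 nM in the dispensed reagent) was pre-reduced with 400 uM NADPH for 5 min at room temperature, then incubated with compound for 15 min. After 400 uM selenite was added, NADPH fluorescence (Ex 340/Em 450 nm) was followed for 8 min.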
TrxR1 substrate: rat thioredoxin reductase 1 substrate activity | O89049 | purified TrxR1 substrate turnover, NADPH consumption readout | Potency, µM (doses to about 114 µM), for the others: at the highest dose activity change, negative = substrate turnover | hit rate 0.01% among 390,000 | AID 588456; further: potency means the concentration at half of the fitted maximal effect; nearly all actives have a fitted effect of over 50% in size
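Rat TrxR1, dispensed at 90 nM, was prereduced with 400 uM NADPH (final) for 5 min at ~22 deg C, then incubated with compound 15 min before 400 uM selenite. A first-read NADPH fluorescence drop versus no-compound background flagged substrates.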
GALK inh: blocks human galactokinase activity; hit rate 0.007% among 270,000; Potency, µM (highest dose often 57.5 µM), without a hit: top-dose activity change, negative = inhibition, actives largely listed as inhibitors; Purified GALK, Kinase-Glo residual ATP luminescence; P51570; further: potency means the concentration at half of the fitted maximal effect
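Quantitative HTS: GALK 5 nM, ATP 35 uM, galactose 100 uM, 1 h room temperature, then luciferase-based ATP detection.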
Active calls of the source: *; ? = inconclusive; . = no result shown; [ ] = dose if it differs, or a comment. This is a sample that favours compounds with a hit; in the whole collection about 1.5% have one here. Unless noted, the call rests on the fitted dose curve; in most records, active means well fitted curve in the direction sought with a large enough effect; inconclusive means small, poorly fitted or top-dose-only effect, or another doubt; inactive means no such curve, though single readings can be large; an effect the other way counts as inactive or inconclusive. On the % scale 0 is the no-effect control and ±100 the full control effect.

SMILES	USP1-UAF1 inh	Coupling enz	TrxR1 inh	TrxR1 substrate	GALK inh
CC(=O)OCCn1c(C)[n+](CCOC(C)=O)c2cc(Cl)c(Cl)cc21	-20%	3	9%[57.1 µM]	0%[57.1 µM]	1%
N#CC(=C(\N)Sc1ccccc1N)/C(C#N)=C(/N)Sc1ccccc1N	.	.	90%[57.1 µM]	?	.
C(=C\c1nccc2ccccc12)/c1ccc(N2CCOCC2)cc1	.	.	1%	-2%	.
CCCCC(=Nc1ccc(N)cc1)C1=C(O)C(C(=O)OC)C(C)(C)CC1=O (stereo not given)	?	-40*	?	-14%	-1%
COc1cccc(CNC(=O)CN(C)S(=O)(=O)c2cccc3cccnc23)c1	-13%	0	26%	6%	-2%
COCCn1c(N)c(C(=O)NCC2CCCO2)c2nc3ccccc3nc21 (stereo not given)	25µM*	-35*	-18%[57.1 µM]	310%	3%
NC1CCc2ccc([N+](=O)[O-])cc21 (stereo not given)	.	.	13%	-3%	.
CCN(CC)CCCNC(=O)/C(=C\c1cccn1C)NC(=O)c1cccs1	-4%	4	-15%[57.1 µM]	-6%[57.1 µM]	-1%
CCCCC1=CC2=CC(=O)C(C)(OC(=O)CC)C(=O)C2=CN1c1ccccc1 (stereo not given)	?	1	-28%	2%	-2%
CCC(=O)OCCNc1cc(Sc2nc3ccccc3s2)c2nonc2c1[N+](=O)[O-]	?	-13	0.28µM*	-1%	-1%
CC(=O)c1c(O)cccc1O	.	1	.	.	.
Cc1cc(C)c(-c2cc([C@H](C)O/N=C\[C@@H](C)[C@H](OCc3ccccc3)C(C)C)on2)c(C)c1	.	1	.	.	.
C=C(C)CSc1nc2sc3c(c2c(=O)n1-c1ccccc1)CC(C(C)C)OC3 (stereo not given)	-28%	.	6%	-2%	.
CCC(O)c1nc2ccccc2n1Cc1cccc(Cl)c1 (stereo not given)	?	.	14%	2%	.
CCOC(=O)C[n+]1cccc(Br)c1	.	.	27%	8%	.
COc1cc(OC)c2c(c1C(CCN1CCCC(C)C1)c1ccc(N(C)C)cc1)OC(=O)CC2c1ccc(N(C)C)cc1 (stereo not given)	.	-3	-31%	1%	.
Cc1cc(C)c2oc(-c3cccc(NC(=O)COc4ccc(Cl)cc4C)c3C)nc2c1	.	.	8%	4%	.
COc1cc(=O)n(C)c2cc(N(C)C)ccc12	8%	-31*	?	374%	1%
CC(=O)O[C@@]12CO[C@@H]1C[C@H](O)[C@@]1(C)C(=O)[C@H](O)C3=C(C)[C@@H](OC(=O)C(O)[C@@H](NC(=O)OC(C)(C)C)c4ccccc4)C[C@@](O)([C@@H](OC(=O)c4ccccc4)[C@H]21)C3(C)C (stereo not given in full)	.	.	5%	3%	.
CCOc1ccc(N2C(=O)CC(Sc3ccccc3C(=O)O)C2=O)c([N+](=O)[O-])c1 (stereo not given)	-24%	6	28µM*	5%	-1%
Cc1nnc(Sc2cc(NCCO)c([N+](=O)[O-])c3nonc23)s1	-26%	-22	0.32µM*	-5%	-2%
COC(=O)c1nc(NC(=O)c2cc(OC)c(OC)c(OC)c2)n[nH]1	?	3	40µM*	3%	0%
Cc1cc(NC(=S)NC(=O)C2CC2)ccc1Br	-19%	-1	45µM*	2%	0%
O=[N+]([O-])c1cc(S(=O)(=O)C(F)(F)F)ccc1Sc1nc2ccccc2[nH]1	-16%	0	8.9µM*	-13%	1%
O=C1c2cccc3c(N4CCCCC4)ccc(c23)C(=O)N1c1cccc(O)c1	?	3	12%[57.1 µM]	-4%	-2%
SMILES	USP1-UAF1 inh	Coupling enz	TrxR1 inh	TrxR1 substrate	GALK inh
Cc1cccc(-n2c3nc(=O)[nH]c(=O)c-3cc3cc([N+](=O)[O-])ccc32)c1	?	-8	?	-12%	-9%
C(=Nc1ccc(/C=C/c2ccnc3ccccc23)cc1)c1ccc2c(c1)OCO2	.	.	-3%	-9%	.
O=c1c(C(c2ccc(Br)cc2)c2c(O)nc3n(c2=O)CCCS3)c(O)nc2n1CCCS2	-9%	5	7.1µM*	?	-4%
O=C1/C(=C/Nc2ccc3c(c2)OCO3)CCc2ccccc21	?	-40*	-10%	-7%	5%
CCCN(CCC)C(=O)CC(c1ccc(F)cc1)c1ccco1 (stereo not given)	-19%	0	35µM*	0%	0%
COc1ccc(C(C)=O)cc1COc1cccc2c1OC(C)(C)C2	-23%	.	32µM*	9%	-5%
CCCOc1cc(N)ccc1C(=O)OCCN(CC)CC	?	-2	30%	8%	.
c1ccc(-c2cnc(CSc3nnc4ccccn34)o2)cc1	-20%	-37*	?	16%	2%
Cc1cccc2cc(C#N)c(NCCNC(=O)COc3ccccc3)nc12	-3%	-35*	82%	41%	0%
CCS(=O)(=O)c1ncc(Cl)c(C(=O)Nc2ccc(S(=O)(=O)N(C)c3ccccc3)cc2)n1	-10%	-1	2.8µM*	2%	-12%
COc1ccc(NC(=S)Nc2nc(CC(=O)Nc3ccccc3OC)cs2)cc1	-18%	-1	1µM*	0%	3%
Cc1cc2c(c(C)c1Cl)C(c1ccc3c(c1)OCO3)CC(O)(c1ccccc1)O2 (stereo not given)	.	-6	6%	-7%	.
Cc1ccc(CCNC(=O)CS(=O)Cc2nc(-c3cccs3)oc2C)cc1 (stereo not given)	-3%	-1	14µM*	-2%	-2%
COc1ccc(OC)c(NC(=O)c2nc(S(=O)(=O)Cc3ccccc3)ncc2Cl)c1	-6%	.	3.5µM*	-1%	-1%
CC(C)CN1C(=O)/C(=C/c2ccco2)NC1=S	-10%	-10	-73%	-10%	.
COc1ccc(COC(=O)N/N=C2/C[C@@H](O)[C@@H](O)[C@@H]3[C@@H]4C(=O)N(C5CCCCC5)C(=O)[C@H]4CC[C@@H]23)cc1	.	-2	.	.	.
C/C=C1\COC(C(=O)NCc2cccc(OC)c2OC)(C(F)(F)F)C=C1C=C(C)C (stereo not given)	.	3	-18%	-6%	.
C=CCNC1=C(Cl)C(=O)c2ccccc2C1=O	?	-35*	?	-13%	2%
COc1ccc(/C=C/C(=O)c2c(O)c(OC)c3occc3c2OC)cc1OC	.	.	-34%	-2%	.
CC(=O)N=Cc1c(C)c(C#N)c(=O)n(C)c1O	-27%	-51*	?	-9%[57.1 µM]	-2%
COc1ccc(C(=O)NC(Oc2ccccc2)C(Cl)(Cl)Cl)cc1 (stereo not given)	-4%	1	11µM*	-2%	1%
CCc1nc2ccc(C(=O)Nc3ccc(NC(C)=O)cc3)cc2nc1CC	-1%	0	-12%	-18%	0%
Cc1cccn2c(=O)c3cc(C(N)=S)c(=N)n(CCCOC(C)C)c3nc12	1%	-3	4%[57.1 µM]	143%[57.1 µM]	1%
CC[N+]1(C)CCC(O)(c2ccc(OC)cc2)C(C(=O)c2ccc(OC)cc2)C1 (stereo not given)	-11%	.	0.71µM*	4%	.
COc1ccccc1NC(=O)CN(Cc1ccco1)C(=O)c1cncc(Br)c1	-15%	-31*	-23%	-13%	-3%
O=S(=O)(c1ccc(F)cc1)N1CCN(c2nc(-c3ccc(F)cc3)nc3cc(Cl)ccc23)CC1	.	.	29%	3%	.
c1ccc(-c2nc3nc4ccccc4nc3n2Cc2ccco2)cc1	-15%	-2	32µM*	9%[57.1 µM]	4%
CC1CC(C)CN(c2cc(N(C)CCO)c([N+](=O)[O-])c3nonc23)C1 (stereo not given)	-8%	0	14%[57.1 µM]	-20%	6%
CCOc1ccc(C(Nc2cccnc2)c2cc(Cl)c3cccnc3c2O)cc1 (stereo not given)	-25%	-25	2.8µM*	9%[11.4 µM]	8%

Screening data from PubChem.
